Assay results published in the supplement of paper PMC4206461.

These compounds were tested on Pseudomonas aeruginosa PA14 dppA1-A5 penta mutant + pBBR5.DppA1 (PA14_58350) (assay: respiration area under curve with compound as sole nitrogen source, 24 h (OmniLog AUC (arbitrary units)); higher = more respiration / better utilisation as nitrogen source, active = 2000 or more).
Experimental: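 Biolog Phenotype MicroArray plates PM6-PM8: each di/tripeptide is the sole nitrogen source. Tetrazolium reduction was read in the OmniLog for 24 h at 37°C and summarised as area under the respiration curve (arbitrary units). Values below 2000 count as no respiration. Strain is the SBP penta mutant complemented with DppA1 on a plasmid under its native promoter. Lys/His/Cys peptides are excluded.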

Respiration area under curve, inactive:
NCC(=O)N[C@H](CC(=O)O)C(=O)O (plate: PM8) 0
NC(Cc1c[nH]c2ccccc12)C(=O)NC(Cc1ccccc1)C(=O)O (stereo not given) (plate: PM7) 365
NCC(=O)N[C@H](CO)C(=O)O (plate: PM8) 408
NCC(=O)N[C@@H](Cc1c[nH]c2ccccc12)C(=O)O (plate: PM6) 49.2
N[C@@H](CC(=O)O)C(=O)N[C@@H](Cc1ccccc1)C(=O)O (plate: PM6) 1720
CC(C)C[C@@H](N)C(=O)NCC(=O)O (plate: PM8) 0
CSCC[C@H](N)C(=O)N[C@@H](CC(C)C)C(=O)O (plate: PM7) 1540
CSCC[C@H](NC(=O)CN)C(=O)O (plate: PM6) 50.7
N[C@@H](Cc1c[nH]c2ccccc12)C(=O)N[C@@H](Cc1c[nH]c2ccccc12)C(=O)O (plate: PM7) 477
CC[C@H](C)[C@H](N)C(=O)N[C@@H](CCSC)C(=O)O (plate: PM6) 289

Respiration area under curve, active:
CSCC[C@H](NC(=O)[C@@H](N)CCCN=C(N)N)C(=O)O (plate: PM6) 9220
CSCC[C@H](NC(=O)[C@@H](N)CO)C(=O)O (plate: PM7) 2590
N[C@@H](Cc1ccccc1)C(=O)N[C@@H](CC(=O)O)C(=O)O (plate: PM8) 2600
NCC(=O)N1CCC[C@H]1C(=O)O (plate: PM6) 7310
NC(=O)C[C@H](N)C(=O)N[C@@H](CCC(=O)O)C(=O)O (plate: PM6) 4770
NCC(=O)N[C@@H](CC(N)=O)C(=O)O (plate: PM8) 14300
C[C@H](NC(=O)[C@@H](N)CO)C(=O)O (plate: PM7) 9020
CSCCC(N)C(=O)NC(CCCN=C(N)N)C(=O)O (stereo not given) (plate: PM7) 13200
N[C@@H](CO)C(=O)N[C@@H](Cc1ccccc1)C(=O)O (plate: PM7) 6220
C[C@H](NC(=O)CNC(=O)CN)C(=O)O (plate: PM8) 4350
CC(C)[C@H](N)C(=O)N[C@@H](Cc1ccc(O)cc1)C(=O)O (plate: PM7) 7120
C[C@@H](O)[C@H](N)C(=O)N1CCC[C@H]1C(=O)O (plate: PM7) 10700
CC(C)[C@H](N)C(=O)N[C@@H](CCC(N)=O)C(=O)O (plate: PM8) 7140
N[C@@H](CO)C(=O)NCC(=O)O (plate: PM7) 6260
CC[C@H](C)[C@H](NC(=O)[C@@H](N)CCCN=C(N)N)C(=O)O (plate: PM6) 8150
NCC(=O)N[C@@H](CC(=O)O)C(=O)O (plate: PM8) 4090
NC(N)=NCCC[C@H](N)C(=O)N[C@@H](CC(=O)O)C(=O)O (plate: PM6) 7970
NC(N)=NCCC[C@H](N)C(=O)N[C@@H](Cc1c[nH]c2ccccc12)C(=O)O (plate: PM6) 7290
C[C@H](N)C(=O)N[C@@H](C)C(=O)O (plate: PM6) 7210
CC(C)C[C@H](NC(=O)[C@H](CC(C)C)NC(=O)[C@@H](N)CC(C)C)C(=O)O (plate: PM8) 3090
NCC(=O)N[C@@H](Cc1ccccc1)C(=O)O (plate: PM6) 2000
CC(C)[C@H](NC(=O)[C@@H](N)CO)C(=O)O (plate: PM7) 6730
N[C@@H](Cc1ccccc1)C(=O)N[C@@H](CO)C(=O)O (plate: PM7) 6540
NC(=O)C[C@H](NC(=O)[C@@H](N)CO)C(=O)O (plate: PM8) 10900
N[C@@H](Cc1ccccc1)C(=O)N[C@@H](Cc1ccccc1)C(=O)O (plate: PM7) 5690
CC(C)[C@H](N)C(=O)N[C@@H](C)C(=O)O (plate: PM8) 4740
CC(C)C[C@H](NC(=O)[C@@H](N)Cc1c[nH]c2ccccc12)C(=O)O (plate: PM7) 3710
NC(=O)CC[C@H](N)C(=O)N[C@@H](CCC(=O)O)C(=O)O (plate: PM8) 7630
C[C@H](N)C(=O)N[C@@H](Cc1ccccc1)C(=O)O (plate: PM6) 6990
C[C@@H](O)[C@H](N)C(=O)N[C@@H](CC(=O)O)C(=O)O (plate: PM8) 3640
